Parameters in all cases: species or system human, MV4-11 + K-562 + COLO205 + SK-N-BE2 + OVCAR-8
The test system of one experiment is FLT3. The settings on record: read-out: apparent Kd, compound concentrations: 100 nM and 1000 nM (sheet 'Samples'), n = 1.
In the next experiment the test system is ILK. The settings on record: read-out: apparent Kd; compound concentrations: 100 nM and 1000 nM (sheet 'Samples'), CATDS: 0.155345852963269; n = 1.
For the next experiment, the system named is MAP2K1. The settings on record: read-out: apparent Kd; compound concentrations: 100 nM and 1000 nM (sheet 'Samples'), CATDS: 0.15695729249265; n = 1.
For another experiment, the system named is MYLK3. The settings on record: read-out: apparent Kd; compound concentrations: 100 nM and 1000 nM (sheet 'Samples'), CATDS: 0.17793919150823601; n = 1.
The test system of another experiment is TNIK. Particulars: read-out: apparent Kd, compound concentrations: 100 nM and 1000 nM (sheet 'Samples'), n = 1.
The next experiment has as its system FGFR1. The settings on record: read-out: apparent Kd; compound concentrations:100 nM and 1000 nM (sheet 'Samples'); n = 1.
In the next experiment the test system is FLT4. The settings on record: read-out: apparent Kd, n = 1.
Another experiment relates to PIK3C2A. The settings on record: read-out: apparent Kd; compound concentrations:100 nM and 1000 nM (sheet 'Samples'); n = 1.
A further experiment deals with GAK. The settings on record: read-out: apparent Kd, n = 1.
In the next experiment the test system is NUAK1. Particulars: read-out: apparent Kd; compound concentrations: 100 nM and 1000 nM (sheet 'Samples'), CATDS: 0.245714515933597; n = 1.
The subject of a further experiment is PLK4. Particulars: read-out: apparent Kd; compound concentrations: 100 nM and 1000 nM (sheet 'Samples'), CATDS: 0.36168703025704801; n = 1.
The subject of another experiment is PTK2. Particulars: read-out: apparent Kd; compound concentrations: 100 nM and 1000 nM (sheet 'Samples'), CATDS: 0.26626379457403998; n = 1.
The next experiment concerns FRK. The settings on record: read-out: apparent Kd; compound concentrations: 100 nM and 1000 nM (sheet 'Samples'), CATDS: 0.227181560235134; n = 1.
Another experiment relates to HCK. Particulars: read-out: apparent Kd; compound concentrations: 100 nM and 1000 nM (sheet 'Samples'), CATDS: 0.17687822419951399; n = 1.
A further experiment has as its system LCK. The settings on record: read-out: apparent Kd, compound concentrations: 100 nM and 1000 nM (sheet 'Samples'), n = 1.
Another experiment concerns LYN. The settings on record: read-out: apparent Kd; compound concentrations: 100 nM and 1000 nM (sheet 'Samples'), CATDS: 0.140123988269205; n = 1.
A further experiment has as its system MAP2K5. The settings on record: read-out: apparent Kd, n = 1.
The next experiment relates to TNK2. The settings on record: read-out: apparent Kd; compound concentrations: 100 nM and 1000 nM (sheet 'Samples'), CATDS: 0.21718962243178; n = 1.
Another experiment deals with GRK6. The settings on record: read-out: apparent Kd; compound concentrations:100 nM and 1000 nM (sheet 'Samples'); n = 1.
For another experiment, the system named is JAK2. Particulars: read-out: apparent Kd; compound concentrations:100 nM and 1000 nM (sheet 'Samples'); n = 1.
The subject of another experiment is MAPK10. The settings on record: read-out: apparent Kd; compound concentrations:100 nM and 1000 nM (sheet 'Samples'); n = 1.
The test system of a further experiment is MAPK9. Particulars: read-out: apparent Kd; compound concentrations:100 nM and 1000 nM (sheet 'Samples'); n = 1.
The test system of another experiment is NLK. Particulars: read-out: apparent Kd; compound concentrations:100 nM and 1000 nM (sheet 'Samples'); n = 1.
A further experiment deals with TTK. The settings on record: read-out: apparent Kd; compound concentrations: 100 nM and 1000 nM (sheet 'Samples'), CATDS: 0.35015598460163; n = 1.
In the next experiment the test system is SIK2. The settings on record: read-out: apparent Kd; compound concentrations:100 nM and 1000 nM (sheet 'Samples'); n = 1.
Another experiment has as its system SIK3. Particulars: read-out: apparent Kd; compound concentrations:100 nM and 1000 nM (sheet 'Samples'); n = 1.
The test system of another experiment is ZAK. The settings on record: read-out: apparent Kd; compound concentrations:100 nM and 1000 nM (sheet 'Samples'); n = 1.
In another experiment the test system is STK10. Particulars: read-out: apparent Kd; compound concentrations: 100 nM and 1000 nM (sheet 'Samples'), CATDS: 0.42195435963049299; n = 1.
The subject of the next experiment is NQO2. The settings on record: read-out: apparent Kd; compound concentrations: 100 nM and 1000 nM (sheet 'Samples'), CATDS: 0.45168770198248398; n = 1.
The next experiment deals with MAP4K1. The settings on record: read-out: apparent Kd; compound concentrations: 100 nM and 1000 nM (sheet 'Samples'), CATDS: 0.115744032998791; n = 1.
A further experiment relates to MAP4K2. The settings on record: read-out: apparent Kd; compound concentrations: 100 nM and 1000 nM (sheet 'Samples'), CATDS: 7.8376321207257696E-2; n = 1.
The test system of a further experiment is MAP4K3. Particulars: read-out: apparent Kd; compound concentrations: 100 nM and 1000 nM (sheet 'Samples'), CATDS: 7.2653483868183794E-2; n = 1.
The next experiment has as its system MAP4K5. Particulars: read-out: apparent Kd; compound concentrations: 100 nM and 1000 nM (sheet 'Samples'), CATDS: 9.0249941941856496E-2; n = 1.
The subject of another experiment is RET. Particulars: read-out: apparent Kd; compound concentrations: 100 nM and 1000 nM (sheet 'Samples'), CATDS: 0.14686027995557299; n = 1.
A further experiment relates to TNK1. The settings on record: read-out: apparent Kd; compound concentrations: 100 nM and 1000 nM (sheet 'Samples'), CATDS: 9.7568423036534901E-2; n = 1.
Setting [1] is: compound concentrations:100 nM and 1000 nM (sheet 'Samples').

Where two headings read alike, the source gives them in different places.

Turning to `COc1cc[nH]c1/C=C1\C(=O)Nc2ccccc21` [RO0272159-000], the potency estimated from few doses was 0.0551 µM in the experiment with FLT3 (CATDS: 0.77308167829792795); 1.91 µM in the experiment on ILK; 1.85 µM with MAP2K1; 1.28 µM in the experiment with MYLK3; 1.08 µM in the experiment with TNIK (CATDS: 0.18945964172461099).
Turning to `COc1cc(OC)cc(-c2cc3cnc(N)nc3nc2NC(=O)NC(C)(C)C)c1` [PFE-PKIS_3], the potency estimated from few doses in the experiment on FGFR1 is 0.0858 µM; in the experiment on FLT4 (setting [1]), 1.38 µM; in the experiment on PIK3C2A it was 2.38 µM.
In the case of `CCC(=O)Nc1cccc(Oc2nc(Nc3ccc(N4CCN(C)CC4)cc3OC)ncc2Cl)c1` [WZ4003], the potency estimated from few doses in the experiment with GAK (compound concentrations: 100 nM and 1000 nM (sheet 'Samples'), CATDS: 0.18485172893482499) was 1.6 µM; in the experiment on NUAK1, 0.76 µM; with PLK4, 0.371 µM; with PTK2 it was 0.643 µM.
Consider `Cc1ccc(C(=O)Nc2ccc(Nc3ccnc4cc(-c5ccccn5)ccc34)cc2O)cc1.Cl` [GW440146A], for which the potency estimated from few doses in the experiment on FRK was 0.25 µM; with HCK, 0.398 µM; with LCK (CATDS: 0.18982268752043399) it was 0.346 µM; in the experiment on LYN, 0.686 µM; with MAP2K5 (compound concentrations: 100 nM and 1000 nM (sheet 'Samples'), CATDS: 0.111910092443395), 1.45 µM; in the experiment with TNK2 it was 0.27 µM.
`Cn1c(=O)c(Oc2ccc(F)cc2F)cc2cnc(NC3CCOCC3)nc21` [RO3304806-000]: the potency estimated from few doses in the experiment with GRK6 is 1.35 µM; in the experiment with JAK2, 0.603 µM; in the experiment on MAPK10, 1 µM; in the experiment with MAPK9, 1.78 µM; with NLK it was 1.62 µM.
Turning to `COc1cc(N2CCN(C(C)C)CC2)ccc1Nc1nc(Nc2cccc3ncccc23)c2cc[nH]c2n1` [GSK1511931A], the potency estimated from few doses was 0.0839 µM in the experiment on GAK (compound concentrations: 100 nM and 1000 nM (sheet 'Samples'), CATDS: 0.87402661457119502); 1.08 µM in the experiment on TTK.
With `Nc1ncnc2c1ncn2-c1ccc(Cl)cc1` [AH2635], the potency estimated from few doses in the experiment on FLT3 (CATDS: 1) is 1.61 µM.
As for `CNS(=O)(=O)c1ccc(N(C)C)c(Nc2ncnc3cc(OC)c(OC)cc23)c1` [GSK114], the potency estimated from few doses is 0.0281 µM in the experiment on GAK (setting [1]); 0.0127 µM with MAP2K5 (setting [1]); 0.639 µM in the experiment with SIK2; 1.35 µM in the experiment on SIK3; 0.646 µM in the experiment on ZAK.
Consider `CCS(=O)(=O)c1ccc(OC)c(Nc2ncc(-c3cccc(-c4ccccc4F)c3)o2)c1` [GW678313X], for which the potency estimated from few doses in the experiment on FLT4 (setting [1]) was 0.423 µM.
Take `C#Cc1cccc(Nc2ncnc3cc(OCCOC)c(OCCOC)cc23)c1.Cl` [GW459135A]: the potency estimated from few doses in the experiment on GAK (compound concentrations: 100 nM and 1000 nM (sheet 'Samples'), CATDS: 0.61346853975848203) is 0.949 µM; with STK10, 2.06 µM.
With `CN1C(=O)C(c2c[nH]c3ccccc23)=C(c2c[nH]c3ccccc23)C1=O` [RO0316045-000], the potency estimated from few doses is 1.37 µM with FLT4 (compound concentrations: 100 nM and 1000 nM (sheet 'Samples'), CATDS: 0.55988503208503904); 2.11 µM in the experiment with NQO2.
With `CN(c1ccc(NC(=O)Nc2ccc(OC(F)(F)F)cc2)cc1)c1ccnc(Nc2cccc(S(N)(=O)=O)c2)n1` [GW806742X], the potency estimated from few doses in the experiment with FLT3 (CATDS: 0.14801329572366401) was 0.336 µM; in the experiment with FLT4 (compound concentrations: 100 nM and 1000 nM (sheet 'Samples'), CATDS: 0.285311181024344), 0.122 µM; in the experiment with LCK (CATDS: 8.5117028494468894E-2), 1.11 µM; in the experiment on MAP4K1, 0.536 µM; in the experiment with MAP4K2, 1.42 µM; in the experiment on MAP4K3, 1.83 µM. Also, the potency estimated from few doses in the experiment on MAP4K5 is 0.951 µM; in the experiment on RET, 0.34 µM; with TNIK (CATDS: 6.8078386206779196E-2) it was 2.36 µM; in the experiment with TNK1, 0.783 µM.
